# Assay results reported in PubChem BioAssay (NCATS).
# Results filed as inconclusive are left out. Where a call stands in place of a potency, no number is given. Unmarked numbers belong to inactive results. Active and inactive are the calls of the source. Calls follow the shape of the full dose curve.
# Experiment: Cytotoxicity counterscreen for inhibitors of SARS-CoV-2 cell entry (AID 1645845); also: nearly all actives have a fitted effect of over 50% in size
# Settings: cell viability (SARS-CoV-2 entry assay cells); series mostly up to 57.1 µM; activity change, negative = cytotoxicity: at the top concentration
# Summary of the method: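 Expi293F/hACE2 cells seeded overnight; cpd pin-transferred in DMSO, 1 h preincubation, + media, 48 h 37 C 5% CO2; ATPLite 1step luminescence; normalized to cells and no cells.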
# Potency is read from the fitted curve at half-maximal effect.
SMILES,outcome,Potency,"activity change, negative = cytotoxicity"
CCOC(=O)c1ccccc1O,inactive,–,–
CC(C)c1ccc2oc3nc(N)c(C(=O)O)cc3c(=O)c2c1,–,10 µM (active),–
OC[C@H]1O[C@@H](Oc2ccc(O)cc2)[C@H](O)[C@@H](O)[C@@H]1O,inactive,–,–
O=C(O[C@H]1CN2CCC1CC2)N1CCc2ccccc2[C@@H]1c1ccccc1,–,–,0.205%
CCCCCCCN(CC)CCCC(O)c1ccc(NS(C)(=O)=O)cc1 (stereo not drawn),–,inactive,–
O=C(O)Cc1sc(-c2ccccc2)nc1-c1ccc(Cl)cc1,inactive,–,–
CCOc1cc(OCC)c(C(=O)CCC(=O)O)cc1OCC,–,–,-7.15%
CC(=O)CC(c1ccc([N+](=O)[O-])cc1)c1c(O)c2ccccc2oc1=O (stereo not drawn),inactive,–,–
CO[C@H]1C[C@@H]2CC[C@@H](C)[C@@](O)(O2)C(=O)C(=O)N2CCCC[C@@H]2C(=O)O[C@H]([C@@H](C)C[C@@H]2CC[C@H](O)[C@H](OC)C2)CC(=O)[C@H](C)C=C(C)[C@@H](O)[C@@H](OC)C(=O)[C@H](C)C[C@H](C)C=CC=CC=C1C,–,–,-23.9%
O=C1[O][Bi][O]c2ccccc21,inactive [at 0.702 µM],–,–
c1ccc2sc(SN3CCOCC3)nc2c1,inactive,–,–
N#Cc1ccc2c(c1)N(CCCN1CCC(O)CC1)c1ccccc1S2,–,–,-26.9%
O=C(Cn1ccnc1[N+](=O)[O-])NCc1ccccc1,–,–,-8.8%
C=CC1=C(C(=O)O)N2C(=O)[C@@H](NC(=O)/C(=N\O)c3csc(N)n3)[C@H]2SC1 (stereo in doubt),–,–,-11.3%
CCN(CC)C(=O)/C(C#N)=C/c1cc(O)c(O)c([N+](=O)[O-])c1,–,–,-2.36%
CC(C)[C@H]1C(=O)N2CCC[C@H]2[C@]2(O)O[C@](NC(=O)[C@@H]3C[C@@H]4c5cccc6[nH]cc(c56)C[C@H]4N(C)C3)(C(C)C)C(=O)N12,inactive,–,–
NS(=O)(=O)c1cc(Cl)c(Cl)c(S(N)(=O)=O)c1,–,inactive,–
NS(=O)(=O)c1ccc(Cl)c(S(N)(=O)=O)c1,inactive,–,–
Cc1c(F)c(N2CCNC(C)C2)cc2c1c(=O)c(C(=O)O)cn2C1CC1 (stereo not drawn),–,–,-0.217%

SMILES,outcome,Potency,"activity change, negative = cytotoxicity"
CNCCCCOc1ccccc1Cc1ccccc1,inactive,–,–
O=C(OCC1(COC(=O)c2cccnc2)CCCC(COC(=O)c2cccnc2)(COC(=O)c2cccnc2)C1O)c1cccnc1,inactive,–,–
C[N+]1(C)[C@@H]2CC(OC(=O)[C@H](CO)c3ccccc3)C[C@H]1[C@@H]1O[C@@H]12 (stereo partly drawn),–,inactive,–
CCOC(=O)C1=C[C@@H](OC(CC)CC)[C@H](NC(C)=O)[C@@H](N)C1,–,inactive,–
CCOCCn1c(C2CCN(CCc3ccc(C(C)(C)C(=O)O)cc3)CC2)nc2ccccc21,inactive,–,–
CCc1cccc(CC)c1NC(=O)CN(CC(=O)O)CC(=O)O,inactive,–,–
CC(=O)NCCCS(=O)(=O)O,–,inactive,–
CC1(C)O[C@@H]2C[C@H]3[C@@H]4C[C@H](F)C5=CC(=O)C=C[C@]5(C)[C@@]4(F)[C@@H](O)C[C@]3(C)[C@]2(C(=O)CO)O1,–,inactive,–
c1ccc2c(c1)CCCC2C1=NCCN1 (stereo not drawn),inactive,–,–
CC1(C)S[C@@H]2[C@H](NC(=O)C(c3ccccc3)S(=O)(=O)O)C(=O)N2[C@H]1C(=O)O (stereo partly drawn),–,–,-7.14%
COC(=O)C(c1ccccc1)C1CCCCN1 (stereo not drawn),–,–,-20.5%
Cc1cccc(C)c1OCC(=O)N[C@@H](Cc1ccccc1)[C@@H](O)C[C@H](Cc1ccccc1)NC(=O)[C@H](C(C)C)N1CCCNC1=O,–,–,-4.69%
Nc1ccn([C@@H]2CS[C@H](CO)O2)c(=O)n1,–,inactive,–
CS(=O)(=O)c1ccc([C@@H](O)[C@@H](CO)NC(=O)C(Cl)Cl)cc1,–,–,0.303%
CN1C[C@@H]2C[C@H]1CN2c1cc2c(cc1F)c(=O)c(C(=O)O)cn2C1CC1,–,–,-9.14% [at 27.1 µM]
c1ccc(-c2nc[nH]c2-c2ccccc2)cc1,–,–,-4.82%
CCC[C@@]1(CCc2ccccc2)CC(O)=C([C@H](CC)c2cccc(NS(=O)(=O)c3ccc(C(F)(F)F)cn3)c2)C(=O)O1,–,–,-3.66%
CCOC(=O)C1=C(COCCN)NC(C)=C(C(=O)OC)C1c1ccccc1Cl (stereo not drawn),–,–,-1.22%
CC(=O)Nc1ccc(OC(=O)c2ccccc2OC(C)=O)cc1,–,–,0.0165%
